# Assay results reported in PubChem BioAssay (NCATS).
# Unmarked numbers belong to inactive results. Inconclusive results are not listed. Where a call stands in place of a potency, no number is given. Active and inactive are the calls of the source. Unless noted, the call rests on the fitted dose curve; in most records, active means well fitted curve in the direction sought with a large enough effect; inconclusive means small, poorly fitted or top-dose-only effect, or another doubt; inactive means no such curve, though single readings can be large; an effect the other way counts as inactive or inconclusive.
# Tests used:
# [1] = target: Rap guanine nucleotide exchange factor 3 (Homo sapiens) (UniProt O95398); assay: Confirmatory qHTS for antagonist of cAMP-regulated guanine nucleotide exchange factor 3 (EPAC1) (AID 1645880); further: nearly all actives have a fitted effect of over 55% in size
# Rap guanine nucleotide exchange factor 3 (Homo sapiens), sequence (O95398 whole entry, looked up): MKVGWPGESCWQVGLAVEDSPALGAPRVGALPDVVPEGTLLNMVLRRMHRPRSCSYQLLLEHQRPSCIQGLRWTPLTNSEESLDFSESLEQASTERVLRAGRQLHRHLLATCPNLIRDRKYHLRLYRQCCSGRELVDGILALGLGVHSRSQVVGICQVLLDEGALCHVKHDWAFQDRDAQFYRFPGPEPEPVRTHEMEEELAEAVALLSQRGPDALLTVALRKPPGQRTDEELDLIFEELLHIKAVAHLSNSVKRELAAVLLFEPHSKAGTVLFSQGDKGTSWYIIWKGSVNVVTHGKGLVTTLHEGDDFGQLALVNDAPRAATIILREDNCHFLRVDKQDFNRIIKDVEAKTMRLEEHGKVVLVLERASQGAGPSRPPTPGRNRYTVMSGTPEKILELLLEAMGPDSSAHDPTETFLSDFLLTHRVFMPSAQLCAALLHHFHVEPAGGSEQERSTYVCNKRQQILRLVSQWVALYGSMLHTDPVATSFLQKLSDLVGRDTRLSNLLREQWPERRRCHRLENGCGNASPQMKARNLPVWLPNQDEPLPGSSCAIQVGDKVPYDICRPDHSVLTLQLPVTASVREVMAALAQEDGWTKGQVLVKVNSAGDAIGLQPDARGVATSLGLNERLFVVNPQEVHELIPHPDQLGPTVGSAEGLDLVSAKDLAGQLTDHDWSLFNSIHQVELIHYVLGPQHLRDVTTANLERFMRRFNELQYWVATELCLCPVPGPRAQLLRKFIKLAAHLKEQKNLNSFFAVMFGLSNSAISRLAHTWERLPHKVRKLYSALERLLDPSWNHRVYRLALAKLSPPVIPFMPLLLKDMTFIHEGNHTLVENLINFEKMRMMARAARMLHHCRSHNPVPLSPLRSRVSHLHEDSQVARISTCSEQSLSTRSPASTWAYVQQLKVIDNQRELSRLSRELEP
# Procedure, shortened: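 Released BODIPY-GDP fluoresces less than Rap1-bound BODIPY-GDP; the signal is followed at 480/540 nm at 5-min intervals over 30 min, after 5 min at room temperature. Reactions contain 100 nM EPAC1, 250 nM RAP1B-BODIPY-GDP and 50 uM GDP; results are normalized to ATA and DMSO.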
# [2] = target: Cytochrome P450 2C9 (Homo sapiens) (UniProt P11712); assay: qHTS Assay for Inhibitors and Substrates of Cytochrome P450 2C9 (AID 883); further: potency means the concentration at half of the fitted maximal effect; nearly all actives have a fitted effect of over 60% in size
# Cytochrome P450 2C9 (Homo sapiens), sequence (P11712 whole entry, looked up): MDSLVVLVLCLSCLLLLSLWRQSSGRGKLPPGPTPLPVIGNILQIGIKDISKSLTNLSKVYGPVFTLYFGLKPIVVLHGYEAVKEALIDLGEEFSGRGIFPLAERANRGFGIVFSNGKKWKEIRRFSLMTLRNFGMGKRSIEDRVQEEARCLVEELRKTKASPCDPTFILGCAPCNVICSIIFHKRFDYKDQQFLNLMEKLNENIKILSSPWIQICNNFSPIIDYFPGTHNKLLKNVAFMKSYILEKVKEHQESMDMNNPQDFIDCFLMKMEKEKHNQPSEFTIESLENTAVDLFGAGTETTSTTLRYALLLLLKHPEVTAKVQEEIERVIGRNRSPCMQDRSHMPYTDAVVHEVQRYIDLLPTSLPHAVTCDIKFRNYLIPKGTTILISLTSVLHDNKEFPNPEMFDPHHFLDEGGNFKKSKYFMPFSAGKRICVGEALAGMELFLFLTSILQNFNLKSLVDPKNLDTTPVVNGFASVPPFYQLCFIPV
# Procedure, shortened: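 A luminogenic readout tracked human CYP2C9 (10nM) converting deoxyluciferin (100uM, at KM) in 25mM KPO4 during 60 min at 37C with regenerated NADPH. Values normalized to 57uM sulphaphenazole as complete inhibition.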
# [3] = target: Cytochrome P450 3A4 (Homo sapiens) (UniProt P08684); assay: qHTS Assay for Inhibitors and Substrates of Cytochrome P450 3A4 (AID 884); further: nearly all actives have a fitted effect of over 50% in size; further: potency means the concentration at half of the fitted maximal effect
# Cytochrome P450 3A4 (Homo sapiens), sequence (P08684 whole entry, looked up): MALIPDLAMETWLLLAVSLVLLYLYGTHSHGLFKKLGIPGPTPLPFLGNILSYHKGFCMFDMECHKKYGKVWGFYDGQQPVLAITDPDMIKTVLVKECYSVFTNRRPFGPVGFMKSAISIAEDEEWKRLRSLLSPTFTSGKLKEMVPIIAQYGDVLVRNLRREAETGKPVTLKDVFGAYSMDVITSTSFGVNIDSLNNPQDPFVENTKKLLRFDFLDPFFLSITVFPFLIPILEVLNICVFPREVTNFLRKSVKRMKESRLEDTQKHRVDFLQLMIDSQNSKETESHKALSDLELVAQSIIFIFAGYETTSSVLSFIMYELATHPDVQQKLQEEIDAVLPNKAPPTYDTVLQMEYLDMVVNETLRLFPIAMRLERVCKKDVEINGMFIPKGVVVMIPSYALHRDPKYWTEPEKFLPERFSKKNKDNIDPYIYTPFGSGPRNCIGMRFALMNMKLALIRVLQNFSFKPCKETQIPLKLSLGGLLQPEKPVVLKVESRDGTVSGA
# Procedure, shortened: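 Luminescent readout of luciferin produced by CYP3A4 (20 nM) dealkylation of Luciferin-PPXE, 25 uM (its KM). NADPH-driven reaction ran 60 min at RT after 10 min compound preincubation; data scaled to 57 uM ketoconazole as 100% inhibition.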
# [4] = target: Cytochrome P450 2C19 (Homo sapiens) (UniProt P33261); assay: qHTS Assay for Inhibitors and Substrates of Cytochrome P450 2C19 (AID 899); further: nearly all actives have a fitted effect of over 60% in size; further: potency means the concentration at half of the fitted maximal effect
# Cytochrome P450 2C19 (Homo sapiens), sequence (P33261 whole entry, looked up): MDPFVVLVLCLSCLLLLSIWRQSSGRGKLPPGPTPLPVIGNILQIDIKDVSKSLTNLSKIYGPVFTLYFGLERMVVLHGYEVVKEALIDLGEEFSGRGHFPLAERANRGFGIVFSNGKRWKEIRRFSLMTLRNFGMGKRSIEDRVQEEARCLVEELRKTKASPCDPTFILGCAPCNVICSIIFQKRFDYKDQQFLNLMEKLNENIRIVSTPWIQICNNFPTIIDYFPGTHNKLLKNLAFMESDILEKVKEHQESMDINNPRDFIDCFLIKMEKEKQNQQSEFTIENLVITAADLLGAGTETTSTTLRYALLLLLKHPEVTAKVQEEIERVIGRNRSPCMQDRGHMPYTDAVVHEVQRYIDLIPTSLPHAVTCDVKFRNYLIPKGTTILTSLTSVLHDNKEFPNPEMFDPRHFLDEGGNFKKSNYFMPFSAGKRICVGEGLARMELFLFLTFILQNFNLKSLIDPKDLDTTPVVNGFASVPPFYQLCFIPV
# Procedure, shortened: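 NADPH-dependent conversion of Luciferin-H EGE (10uM, at KM) by 5nM enzyme in 50mM KPO4, 60 min at 37C following 10 min compound preincubation. Stopped with luciferin detection buffer; luminescence read after 20 min.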
# [5] = Cell Viability qHTS for small molecule stabilizers of the endoplasmic reticulum resident proteome (AID 1508629); conditions: cell viability counter-screen, 100 nM thapsigargin for final 4 h;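 further: human SH-SY5Y neuroblastoma cells carrying the GLuc-SERCaMP reporter; compound exposure about 46 h in total before the viability read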
# [6] = qHTS Assay for Identification of Small Molecule Agonists for Hypoxia Response Element Signaling Pathway (AID 914; active means well fitted activation curve with a large enough effect in the signal ratio, with a control signal flat, not every such curve was filed as active; the % refers to the signal ratio); conditions: ME-180 (cervical carcinoma) HRE-bla reporter, beta-lactamase ratio, CoCl2, 17 h; activation: active compounds read high
# Procedure, shortened: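 AC50 values come from titration-series %Activity, taken as the 460/530nm ratio of CCF4 fluorescence (excitation 405nm). CellSensor HRE-bla ME-180 cells were treated 17 hours at 37 C with compound plus an EC50 level of CoCl2.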
# [7] = Confirmation and Secondary Assay for Modulators of Hemoglobin Beta Chain Splicing at IVS2 654 locus (AID 910);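 further: per-well total GFP intensity by laser scanning cytometry after 2-day treatment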
# Procedure, shortened: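 HeLa cells stably carrying EGFP interrupted by mutant beta-globin IVS2-654 intron (CMV-driven) were treated with compound for 2 days at 37C; corrected splicing was scored as total peak GFP intensity per well (488 nm excitation, 500-520 nm emission).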
# [8] = Confirmation and Secondary Assay for Modulators of Hemoglobin Beta Chain Splicing at IVS2 705 locus (AID 930);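 further: HeLa cells stably expressing the EGFP-705 splicing reporter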
# Procedure, shortened: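 Restored EGFP fluorescence after 2-day compound exposure reports splicing correction in IVS2-705 EGFP reporter HeLa cells; positive control was 500 nM splice-blocking PNA oligo. Signal measured as well total peak GFP intensity (488 nm excitation).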
# [9] = qHTS profiling for inhibitors of Plasmodium falciparum proliferation (AID 504749); further: nearly all actives have a fitted effect of over 60% in size; conditions: P. falciparum in erythrocytes, SYBR Green DNA, 72 h, at 12.8 µM (top of the series)
# Procedure, shortened: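 Fluorescence of SYBR Green-bound parasite DNA, read at 485/535 nm, served as the growth measure. Infected erythrocytes were cultured with compound 72 h; artemisinin (0.29 uM) and DMSO wells defined the normalization range.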
# [10] = target: Cytochrome P450 2D6 (Homo sapiens) (UniProt P10635); assay: qHTS Assay for Inhibitors and Substrates of Cytochrome P450 2D6 (AID 891); further: potency means the concentration at half of the fitted maximal effect; nearly all actives have a fitted effect of over 60% in size
# Cytochrome P450 2D6 (Homo sapiens), sequence (P10635 whole entry, looked up): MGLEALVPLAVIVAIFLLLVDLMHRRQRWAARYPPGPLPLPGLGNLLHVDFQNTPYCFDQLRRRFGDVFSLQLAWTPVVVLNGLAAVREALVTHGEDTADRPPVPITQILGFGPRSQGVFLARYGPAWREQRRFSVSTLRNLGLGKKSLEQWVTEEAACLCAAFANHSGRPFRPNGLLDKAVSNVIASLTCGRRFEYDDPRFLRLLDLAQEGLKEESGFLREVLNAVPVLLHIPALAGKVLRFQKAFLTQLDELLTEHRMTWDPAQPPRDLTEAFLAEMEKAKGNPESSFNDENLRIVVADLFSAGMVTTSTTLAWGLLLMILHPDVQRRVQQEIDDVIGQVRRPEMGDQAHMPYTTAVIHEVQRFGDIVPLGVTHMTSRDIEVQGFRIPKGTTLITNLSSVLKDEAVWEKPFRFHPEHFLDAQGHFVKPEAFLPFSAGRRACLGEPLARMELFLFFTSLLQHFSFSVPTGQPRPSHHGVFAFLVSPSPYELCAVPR
# Procedure, shortened: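 Luminescent read-out of luciferin formed by 5 nM human CYP2D6 demethylating 30 uM Luciferin-ME EGE (Km level) over 60 min at room temperature after NADPH regeneration addition. Data normalized to full inhibition by 1.43 uM quinidine.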
structure (smiles),measurement,setting,value
Cc1ccc(P(=O)(CSC(=N)N)c2ccc(C)cc2)cc1,Potency,[1],inactive
COc1ccc(-c2nc3cnc(N4CCNCC4)nc3n(CCc3ccccc3)c2=O)cc1,Potency,[2],3.98 µM (active)
N#CCCn1c(=O)c(CCc2ccccc2)nc2cnc(Oc3cccc(Cl)c3)nc21,Potency,[2],3.16 µM (active)
same,Potency,[3],0.794 µM (active)
same,Potency,[4],6.31 µM (active)
same,max response,[5],7.03%
COc1ccc(-n2c(=O)cnc3cnc(N4CCNCC4)nc32)cc1,max response,[5],4.18%
CN(C)c1ncc2nc(-c3cccs3)c(=O)n(C[C@H]3CCCO3)c2n1,activation,[6],-3.72%
same,Potency,[1],inactive
COCCn1c(=O)c(-c2cccs2)nc2cnc(N(C)C)nc21,Potency,[3],7.94 µM (active)
same,Potency,[1],inactive
COc1ccccc1-c1cc(NCc2cccc(C)c2)ncn1,Potency,[3],6.31 µM (active)
same,Potency,[4],3.98 µM (active)
same,Potency,[1],inactive
COCC(=O)N1CCC2(CC1)CCN(C(=O)Nc1cccc(C#N)c1)CC2,Potency,[1],inactive
COc1ccc(C(=O)N2CCC3(CC2)CN(c2ccncc2)C3)cc1,Potency,[1],inactive
O=C(c1cccc(F)c1)N1CCC2(CC1)CN(c1cccc(-c3ccccc3)c1)C2,Potency,[3],inactive
same,Potency,[1],inactive
O=c1c(-c2cc(F)cc(F)c2)nc2cnc(N3CCNCC3)nc2n1Cc1cccs1,Potency,[2],3.98 µM (active)
Cc1cccc(CNc2nc(-c3ccc4c(c3)OCO4)nc3ccccc23)c1,Potency,[3],0.398 µM (active)
same,Potency,[4],3.16 µM (active)
same,activation,[6],6.93%
same,Potency,[1],inactive
COc1cc(O)c2c(=O)cc(C)oc2c1CC=C(C)C,outcome,[7],inactive
same,outcome,[8],inactive
same,Potency,[1],inactive
O=C(c1cccc(F)c1)N1CCC2(CCN(Cc3cc(C(F)(F)F)cc(C(F)(F)F)c3)CC2)CC1,Potency,[3],inactive
Oc1ccc(/C=C\c2cc(O)cc(O)c2)cc1,outcome,[7],inactive
same,outcome,[8],inactive
same,"activity, negative = inhibition",[9]; parasite line A,3.83%
same,"activity, negative = inhibition",[9]; parasite line B,-0.952%
COc1cccc(Cn2c(=O)c(-c3cn(C)c4ccccc34)nc3cnc(N4CCNCC4)nc32)c1,Potency,[1],inactive
O=C(c1cc(C(F)(F)F)cc(C(F)(F)F)c1)N1CCC2(CCCN(Cc3nccs3)C2)CC1,Potency,[4],inactive
O=c1cnc2cnc(Oc3cccc(Cl)c3)nc2n1Cc1ccc(F)cc1,Potency,[2],7.94 µM (active)
same,Potency,[1],inactive
O=C(Oc1ccccc1)N1CCC2(CCCN(c3ccccc3)C2)CC1,Potency,[1],inactive
COc1ccccc1CNc1ccnc(-c2ccc3c(c2)OCO3)n1,Potency,[3],1.58 µM (active)
same,Potency,[10],0.794 µM (active)
same,Potency,[4],3.16 µM (active)
same,outcome,[7],inactive
same,outcome,[8],inactive
Cc1noc(C)c1C(=O)N1CCC2(CCN(Cc3ccc(C#N)cc3)CC2)CC1,Potency,[1],inactive
CN(C)c1ncc2nc(-c3cccs3)c(=O)n(CCC#N)c2n1,Potency,[1],inactive
O=C(c1cnccn1)N1CCC[C@@]2(CCN(C(c3ccccc3)c3ccccc3)C2)C1,Potency,[1],inactive
FC(F)(F)c1ccccc1-c1nc(N2CCOCC2)c2ccccc2n1,activation,[6],9.18%
same,Potency,[1],inactive
COc1ccc(-n2c(=O)c(-c3cc(F)cc(F)c3)nc3cnc(N(C)C)nc32)cc1,Potency,[1],inactive
COCCn1c(=O)c(CCc2ccccc2)nc2cnc(Nc3cccc(OC)c3)nc21,Potency,[1],inactive
COCC(=O)N1CCC2(CC1)CN(c1ccccn1)C2,Potency,[1],inactive
Cc1ccccc1-c1cc(NCCN2CCOCC2)ncn1,Potency,[3],inactive
Cn1c(=O)c(-c2ccc(Cl)cc2)nc2cnc(Oc3cccc(Cl)c3)nc21,Potency,[3],inactive
Cc1noc(C)c1-c1cncnc1NCc1ccccc1,Potency,[3],2 µM (active)
same,activation,[6],4.46%
